Data published in PubChem BioAssay AID1626 (SRMLSC, 2009).
Out of some 220,000 compounds screened, about 2,000 (0.91%) were called active. Not shown: some 2% with an inconclusive outcome. Not all results are given here. Measured potencies and affinities stand elsewhere. Unmarked numbers belong to inactive results. Rule as the data show it: inconclusive = inhibition above about 80% without an active follow-up result; inactive = below that; test concentration not stated here.

Test: M. tuberculosis H37Rv growth inhibitors, H37Rv strain (AID 1626);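 also: bacteria incubated seven days before Alamar blue readout; 0% = bacteria only wells and 100% = bacteria with antibiotic wells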
Conditions: hits give high values, concentration not given here

Compound | inhibition
CN(c1ccccc1C(=O)N1CCN(Cc2ccc3c(c2)OCO3)CC1)S(C)(=O)=O | -0.54%
O=C(CCC(=O)OCc1cccc(C(=O)Oc2ccccc2)c1)Nc1cccc2ccccc12 | 4.16%
COc1ccc(NC(=O)CCC(=O)OCc2ccc(C(=O)Oc3ccc(Cl)cc3)cc2)cc1 | 23.3%
CC(C)(C)Nc1c([N+](=O)[O-])c(=O)sc2ccccc12 | -10.8%
NC(=O)C1CCN(C(=O)c2ccc3c(=O)n(Cc4ccco4)c(SCC(=O)c4ccccc4)nc3c2)CC1 | -1.82%
CN(CCO)c1nc(N)c(C#N)c(CC#N)c1C#N | -7.58%
CCOc1ccccc1N1CCN(CC(=O)NC(=O)NCc2ccco2)CC1 | -1.18%
COc1ccc(NC(=O)N2CCCCCC2)c(OC)c1 | -4.07%
CC(C)Cn1c(N)c(C(=O)COC(=O)c2ccc(Cl)cc2)c(=O)n(C)c1=O | 11.4%
Cn1c(N)c(C(=O)COC(=O)c2cnc(Cl)c(Cl)c2)c(=O)n(C)c1=O | -6.46%
CCOc1ccccc1CNc1nc2nc3c(c(=O)n2[nH]1)CCC3 | -2.76%
COc1ccccc1CNc1nc2nc3c(c(=O)n2[nH]1)CCC3 | 0.1%
O=c1c2c(nc3nc(NCc4ccccc4Cl)[nH]n13)CCC2 | -14.3%
O=c1c2c(nc3nc(NCc4cccc(Cl)c4)[nH]n13)CCC2 | 2.7%
O=C(CO/N=C/c1ccccc1OC(F)F)NCc1ccco1 | -2.9%
O=S(=O)(c1ccc(Cl)nc1)N1CCN(c2ncccn2)CC1 | -8.21%
CN(C)CCCNc1ncc(C(F)(F)F)cc1Cl | 4.38%
CC1=C(C(=O)Nc2ccc(C)cc2C)C(c2ccc(Cl)cc2)n2nc(C(=O)OC(C)C)nc2N1 (stereo not given) | 5.54%
CN(C)CCCNC(=O)/C(=C\c1ccc(-c2cccc([N+](=O)[O-])c2)o1)NC(=O)c1ccccc1 | -5.38%
CN(C)CCNC(=O)/C(=C/c1ccc(-c2cccc(Cl)c2)o1)NC(=O)c1ccccc1 | 5.87%
CN(C)CCCNC(=O)/C(=C\c1ccc(-c2ccc(Br)cc2)o1)NC(=O)c1ccccc1 | 6.54%
CN(C)CCNC(=O)/C(=C/c1ccc(-c2ccc(Cl)cc2)o1)NC(=O)c1ccccc1 | 10.2%
COC(=O)C1=C(c2cc3ccccc3s2)C[C@@H]2CC[C@H]1N2C(=O)NCCCOC(C)C | -2.33%
Cc1cccc(/N=C/c2c(C)[nH]n(-c3ccccc3)c2=O)n1 | -10.6%

Compound | inhibition
O=C(Cn1nc(CNc2ccc(Br)cc2)[n+]2c1CCCCC2)c1ccc([N+](=O)[O-])cc1 | 28.2%
O=C(Cn1nc(CNc2ccc(Cl)cc2)[n+]2c1CCCCC2)c1ccccc1 | 9.42%
COC(=O)CN1C(=O)[C@@H]2[C@H](C1=O)[C@@H]1CC(C(=O)OC)=C[C@@H](C(=O)OC)[C@@H]3C1=C(C(=O)[C@@]3(C)NC(=O)c1ccccc1)[C@@H]2C | -6.86%
CS(=O)(=O)N(CCc1ccccc1)CC(=O)NCc1ccccc1Cl | 6%
COc1ccc(CSc2nnc(C)n2N)cc1Br | -9.64%
COc1cc(/C=C(\NC(C)=O)C(=O)NC(C)(C)C)ccc1OC(C)=O | -3%
CCOC(=O)CSc1nc(C)cc(C)c1C#N | -7.74%
COC(=O)CSc1nc(N)c(C#N)c(-c2ccc(O)cc2)c1C#N | -2.05%
COC(=O)CSc1nc(N)c(C#N)c(C(C)C)c1C#N | 0.87%
CCCOC(=O)CSc1nc(N)c(C#N)c(CC)c1C#N | -6.1%
COc1ccc(N(CC(=O)Nc2c(C)n(C)n(-c3ccccc3)c2=O)S(=O)(=O)c2ccc(F)cc2)cc1 | -0.85%
CC(C)OC(=O)CSc1nnc(-c2cnccn2)n1-c1ccccc1 | -8.06%
CC(NC(=S)Nc1ccc([N+](=O)[O-])cc1)c1ccncc1 (stereo not given) | 2.79%
CC(C)(C)Nc1nc(SCc2ccccc2)nc(N2CCOCC2)n1 | 1.1%
O=C(NCc1ccco1)C(=O)NCC1OCCN1S(=O)(=O)c1ccc(F)cc1 (stereo not given) | 0.03%
Nc1c2c(nc3ccc(Br)cc13)N(c1ccccc1)CC2 | 14.3%
Nc1c2c(nc3ccccc13)N(C1CCCCC1)CC2 | 1.71%
CCOC(=O)c1cnn(-c2nc3c(C)cccc3s2)c1C | -7.79%
COC(=O)c1cnn(-c2nc3c(C)cccc3s2)c1C | -0.32%
O=C(O)COCc1nc2ccccc2s1 | 0.38%
CC(=O)N1CCN(c2ccc(NC(=O)c3ccc(N4CCCC4)c([N+](=O)[O-])c3)cc2Cl)CC1 | 44.6%
CCCC(=O)N1CCN(c2ccc(NC(=O)c3ccc(Br)o3)cc2)CC1 | -2.24%
O=C(Nc1cccc(Cl)c1N1CCCCC1)c1ccc(N2CCOCC2)c([N+](=O)[O-])c1 | 2.9%
O=C(Nc1cccc(Cl)c1N1CCOCC1)c1ccc([N+](=O)[O-])o1 | 1.19%

Compound | inhibition
CCCC(=O)N1CCN(c2ccc([N+](=O)[O-])cc2Cl)CC1 | 6.77%
CCCC(=O)N1CCN(c2ccc(NC(=O)c3cc4ccccc4o3)cc2Cl)CC1 | 11%
O=C(Nc1ccc(N2CCOCC2)c(Cl)c1)c1ccc(Br)o1 | 5.36%
CCCC(=O)N1CCN(c2ccc(NC(=O)c3ccco3)cc2)CC1 | -4.48%
O=C(O)c1ccc(NC(=O)C2C3CCC(C3)C2C(=O)O)cc1 (stereo not given) | 0.17%
Cn1nc(-c2ccccc2)cc1NC(=O)Nc1ccc(C(C)(C)C)cc1 | 8.89%
Cn1ncc(Br)c1NC(=O)Nc1ccc(OC(F)(F)F)cc1 | 5.76%
COc1ccc(S(=O)(=O)N2CCCC(C(=O)NCc3ccncc3)C2)cc1 (stereo not given) | -3.7%
CN(C)/C=C/C(=O)c1ccc(N2CCN(c3ncc(C(F)(F)F)cc3Cl)CC2)cc1 | -11.4%
CCOC1(OCC)C(c2ccc(N)cc2)C(C#N)(C#N)C1(OCC)OCC (stereo not given) | -7.48%
CC(C)(C)S(=O)(=O)c1cnc(-c2ccccn2)nc1N | -8.12%
O=C(CSc1nnc(-c2ccncc2)o1)c1cccc([N+](=O)[O-])c1 | -6.49%
OCC#CCSc1nnc(-c2ccncc2)o1 | -1.67%
O=C(CSc1nnc(-c2cccs2)o1)c1cccs1 | 11.9%
COc1ccc(-c2nnc(SCC(=O)c3cccs3)o2)cc1 | 12.7%
COc1ccc(-c2nnc(SCC#CCO)o2)cc1OC | -8.82%
O=C(OCC#CCSc1nnc(-c2cccc3ccccc23)o1)c1cccs1 | 60.9%
O=C(NCCSc1ccccc1)c1ccccc1 | -18.6%
O=C(c1ccco1)[C@@H]1[C@@H]2C(=O)N(c3ccccc3)C(=O)[C@@H]2C2c3ccccc3C=CN21 (stereo not given in full) | -13.4%
COc1ccc(C)cc1S(=O)(=O)N(CC(=O)Nc1cccc([N+](=O)[O-])c1)c1ccccc1 | 0.46%
Cc1cc(N2CCN(c3cccc(C)c3C)CC2)nc(-c2ccccc2)n1 | 6.21%
CC(C)(C)C(=O)Nc1nnc(Cc2ccccc2)s1 | 10.8%
CCOC(=O)CSc1nc2ccccc2c(=O)n1CC(C)C | 7.35%
CCOC(=O)C1(CCOc2ccccc2)CCN(Cc2cccc(-n3cccn3)c2)CC1 | -2.65%

Compound | inhibition
CCOC(=O)C1(CCOc2ccccc2)CCN(Cc2ccc(-n3cccn3)cc2)CC1 | 4.73%
CCc1cc2c(SCC(=O)N(CC)c3c(N)n(Cc4ccccc4)c(=O)[nH]c3=O)ncnc2s1 | 5.81%
Clc1ccc(-c2csc(N/N=C/c3ccc4c(c3)OCO4)n2)cc1 | 48.7%
CCNC(=O)Nc1nc2ccccc2s1 | 4.21%
Cc1cc(OCCCn2ccnc2)cc(C)c1Cl | 16.8%
Cc1cc(OCCCCn2ccnc2)cc(C)c1Cl | 51.5%
Cc1cccc(Cl)c1OCCCCn1ccnc1 | 3.12%
Cc1ccc(OCCCCn2ccnc2)c(Cl)c1 | 56.8%
O=C(CCN1C(=O)c2ccccc2C1=O)Nc1ccc(S(=O)(=O)N2CCOCC2)cc1 | -4.04%
Cc1cc(C)cc(OCC(O)CN2C(=O)NC(C)(C)C2=O)c1 (stereo not given) | -17.8%
FC(F)(F)c1cccc(NC(=S)N2CCN(c3ccccc3)CC2)c1 | -3.11%
CC(NC(=O)Cn1cc(C(=O)C2CC2)c2ccccc21)c1ccccc1 (stereo not given) | 6.54%
CC(C)OC(=O)c1cc(C(=O)c2cc(Br)ccc2O)coc1=N | -3.62%
COC(=O)c1cc(C(=O)c2cc(Cl)ccc2O)coc1=N | 3.92%
Nc1nnc(SCC(=O)c2ccc([N+](=O)[O-])cc2)s1 | -6.55%
COc1ccc(S(=O)(=O)N(C)c2ccc(C(N)=O)cc2)cc1 | 3%
O=C(NCc1ccc2c(c1)OCO2)C1CC(=O)N(C2CCCCCCC2)C1 (stereo not given) | 5.14%
Cc1ccc(-c2nnc(-n3ncc(C#N)c3N)c3ccccc23)cc1C | -8.25%
COc1ccc2cc(C(=O)C3CCCN(C(=O)/C=C/c4ccccn4)C3)ccc2c1 (stereo not given) | 1.13%
N=c1c2c(-c3ccccc3)c(-c3ccccc3)n(Cc3ccco3)c2ncn1CCCO | 15.2%
COc1ccc(C2c3c(ncn(Cc4ccco4)c3=N)Oc3ccc4ccccc4c32)cc1 (stereo not given) | 38.6%
N=c1c2c(-c3ccccc3)c(-c3ccccc3)n(Cc3ccco3)c2ncn1CCO | 20%
COc1ccc(-c2oc3ncn(CCN4CCOCC4)c(=N)c3c2-c2ccc(OC)cc2)cc1 | -3.67%
